# Source: PubChem BioAssay AID2315 (National Center for Advancing Translational Sciences (NCATS), 2010)
# In all, about 290,000 compounds went through this assay and about 27,000 (9.3%) were called active. For the sample, actives were picked, then their nearest neighbours and some compounds at random. Unmarked numbers belong to inactive results. Rule as the data show it: active = inhibition mostly above about 28% (no sharp cut-off); inactive = mostly below about 43%.
# Assay: A qHTS for Small Molecule Inhibitors of Shiga Toxin; also: 0% is about no effect
# Settings: Vero cells, Shiga toxin protein synthesis inhibition reporter; at 38.7 µM, hits give high values
row,SMILES,inhibition
1,COc1ccc(CC(=O)N/N=C/c2cc([N+](=O)[O-])cc(Br)c2O)cc1,-3.43%
2,O=C(NC(=S)N1CCCCC1c1cccnc1)c1ccccc1 (configuration not stated),3.14%
3,Cc1[nH]c2ccccc2c1C(=O)COC(=O)c1c(-c2ccccc2)noc1C,-2.62%
4,CCCn1nc(NC(=O)C(C)C)c2cc3cc(OC)ccc3nc21,40.5%
5,CCC(C)(C)c1ccc(Oc2ccc(NC(=O)COC(=O)C3=COCCO3)cc2)cc1,23.6%
6,O=C(Nc1ccc([N+](=O)[O-])cc1)OCCc1ccccn1,44%
7,CCN(CC)Cc1cc(C(C)=O)ccc1O,-16.1%
8,CN1CCN(c2ccc([N+](=O)[O-])c(Sc3nc4ccccc4[nH]3)c2)CC1,-2.62%
9,COc1ccc(-c2nc3ccccc3n2CCC(C)C)cc1OC,-2.89%
10,CC1CCCCC1NC(=O)CSc1nnc(-c2ccncc2)n1CCCN(C)C (configuration not stated),-1.04%
11,CCCC(=O)Nc1ccc(C(=O)N/N=C/c2ccc[nH]2)cc1,13%
12,Cc1cnc(C)c(N2CCN(C(=O)C3CCC(=O)N(CCc4cccc(F)c4)C3)CC2)n1 (configuration not stated),0.443%
13,CCN(CC)CCCNC(=S)N(CCO)Cc1cc2cc3c(cc2[nH]c1=O)OCO3,-4.73%
14,O=C(Nc1ccccc1)c1ccccc1NC(=O)C(F)(F)F,52.8%
15,O=C(Nc1cc(-c2nc3ncccc3o2)ccc1Cl)c1ccco1,-5.97%
16,Cc1cc2nc(C)n(CCCNC(=O)Nc3ccccc3)c2cc1C,9%
17,O=Cc1ccc(Oc2cccc(C(F)(F)F)c2)nc1,12.2%
18,O=C1CSC(=S)N1c1ccc(Cl)c(Cl)c1,24.6%
19,Cc1cc2occ(CC(=O)NNC(=O)c3ccccc3F)c2cc1C,18%
20,COc1cccc(NC(=O)c2ccc(Cn3cc([N+](=O)[O-])cn3)o2)c1,12.9%
21,O=C(NC(=O)c1ccccc1)Nc1ccccc1O,105% (active)
22,O=S(=O)(ON(c1ccccc1)S(=O)(=O)c1ccccc1)c1ccccc1,-5.69%
23,COc1cccc(CNC(=O)CN(C)S(=O)(=O)c2ccc3c(c2)c(=O)n(C)c(=O)n3C)c1,18.4%
24,CSCc1nnc(NC(=O)c2ccc(S(=O)(=O)N3CCCCC3C)cc2)o1 (configuration not stated),-11%
25,COC(=O)c1sc(NC(=S)NC(=O)c2ccc(C)cc2)nc1C,38.9%

row,SMILES,inhibition
1,CCOC(=O)N1CCN(C(=O)C(=O)Nc2sc3c(c2C#N)CC(C)(C)OC3)CC1,-6.06%
2,COc1ccc(-c2n[nH]c(C)c2-c2ccccc2OC)c(O)c1,13.4%
3,O=C(Nc1ccncc1)c1ccc(Cl)c([N+](=O)[O-])c1,-0.478%
4,CN1CCN(Cc2c(O)ccc3c2oc(=O)c2ccccc23)CC1,23.3%
5,O=C(CNC(=O)c1cc2c(s1)CCC2)Nc1ccccc1Br,61.2% (active)
6,COc1ccc(Nc2ncnc3ccc(OC)cc23)cc1,-8.31%
7,Cc1c(Cl)c([N+](=O)[O-])nn1CC(=O)NCCCN1CCOCC1,-6.5%
8,COc1cc(OC)c(C(=O)NC2CCCCCC2)cc1OC,-10.7%
9,O=C(/C=C/c1ccco1)NC(=S)N1CCCCC1,47.5% (active)
10,Fc1ccc(-c2ccc(NCCN3CCOCC3)nn2)cc1,51.7% (active)
11,Cc1cccc(NC(=O)c2cccc(C(F)(F)F)c2)c1,77.8% (active)
12,COc1ccc(-c2nc3c(s2)CCc2onc(-c4ccc(OC)cc4)c2-3)cc1,-4%
13,COCCCNC(=O)Cn1cc(C(=O)C2CC2)c2ccccc21,-8.71%
14,Cc1ccccc1NC(=O)N1CCCC1C(=O)NCc1ccccc1 (configuration not stated),-8.06%
15,O=S(=O)(c1ccc(-c2ccno2)s1)N1CCCCC1,-11.5%
16,O=c1nc(N/N=C/c2ccco2)cn[nH]1,84% (active)
17,CC(=O)c1ccc(NC(=O)Cn2c(=O)oc3ccccc32)cc1,-3.29%
18,Cc1cccc(NC(=O)c2nc(S(=O)(=O)Cc3ccccc3)ncc2Cl)c1,34.1% (active)
19,CCn1nc(C)c(/C=N/NC(=O)Cc2ccc(Cl)cc2)c1C,81.2% (active)
20,Cn1c(SCC(=O)c2cccs2)nnc1-c1ccco1,58.7% (active)
21,O=C(Nc1cccnc1)c1cccc(S(=O)(=O)N2CCCC2)c1,23.2%
22,O=C(CSc1nc(C2CC2)nc2ccccc12)Nc1cccc(O)c1,-5.2%
23,CCOc1ccc2cc(C#N)c(SCC(=O)OC)nc2c1,135% (active)
24,O=C(NCCCO)c1cc2c([nH]c3ccccc32)c(-c2ccc(F)cc2)n1,-5.91%
25,Cc1ccc(OCC(=O)Nc2ccc(C(=O)O)cc2NC(=O)COc2ccc(C)c(C)c2)cc1C,-6.8%

row,SMILES,inhibition
1,COc1ccc2nc(Nc3nc(-c4cc5ccccc5oc4=O)cs3)sc2c1,61.7%
2,CCOC(=O)C1(Cc2ccccc2C)CCCN(C(=O)CCc2c(C)noc2C)C1 (configuration not stated),15.6%
3,Cc1c(C(=O)NCC(c2ccco2)N2CCCC2)oc2ccc(Cl)cc12 (configuration not stated),49.7%
4,CCc1ccc(N2CC(C(=O)Nc3ccc(S(=O)(=O)Nc4nccs4)cc3)CC2=O)cc1 (configuration not stated),16.7%
5,FC(F)(F)c1cccc(NC(=S)Nc2cccc(Cl)c2)c1,1.44%
6,CCOC(=O)C1=C(CCc2ccccc2)NC(=O)NC1c1ccc2ccccc2c1 (configuration not stated),2.87%
7,O=C1COc2ccc(S(=O)(=O)Nc3ccc(OC(F)(F)F)cc3)cc2N1,-4.37%
8,COC(=O)C(CC(C)C)NS(=O)(=O)c1cc(Br)ccc1Br (configuration not stated),40.7%
9,Cc1nc(C(=O)NCc2ccccc2)sc1C1(C)CC(c2cccnc2)=NO1 (configuration not stated),-4.88%
10,COc1ccc(C(C)=O)cc1COc1ccc(Cl)c(C)c1,7.61%
11,COCCNC(=O)c1ccccc1-c1nc(-c2ccccc2Cl)no1,79.4% (active)
12,COc1ccc(OC)c(NC(=O)c2cccc(S(=O)(=O)N3CCN(C(C)=O)CC3)c2)c1,1.91%
13,O=C(CSC1=Nc2ccccc2C2=NC(CC(=O)NCc3ccco3)C(=O)N12)NCc1ccco1 (configuration not stated),-3.74%
14,S=c1[nH]nc(-c2cccnc2)n1/N=C/C(Cl)=C\c1ccccc1,48.2%
15,C/C(=N\NS(=O)(=O)c1ccc(Br)cc1)c1cccs1,-4.11%
16,COc1ccc(-c2ccc(C3C4C=CCCC4(C)C(=O)N3Cc3ccccc3)c(F)c2)cc1OC (configuration not stated),-1.56%
17,CCOc1c(Cl)cc(/C=N/O)cc1OC,59.8%
18,COc1cc(/C=N/NC(=O)Nc2ccccc2)ccc1OCCOc1ccccc1C,-4.02%
19,COc1ccc([N+](=O)[O-])cc1NC(=O)CCc1ccccc1,17%
20,Cc1ccc(C2=Nc3c(ccc4ccccc34)C(c3ccncc3)=NN2)cc1,5.77%
21,COc1ccc(NS(=O)(=O)c2ccc(NC(=S)NC(=O)CC(C)C)cc2)cc1,-7.41%
22,Oc1ccc(Cl)cc1C1C=C(c2ccc3c(c2)OCO3)NC(c2ccc(F)c(Br)c2)N1 (configuration not stated),93.1% (active)
23,CC1CCCCN1CCCNc1ccc(C(CC(N)=O)NC(=O)c2ccccc2)cc1[N+](=O)[O-] (configuration not stated),-3.52%
24,CCOC(=O)C1(Cc2ccccc2C)CCCN(C(=O)c2ccc(COC)o2)C1 (configuration not stated),121% (active)
25,Cc1cc(C)nc(NS(=O)(=O)c2ccc(N/C=C\C(=O)c3cccs3)cc2)n1,97.2% (active)

row,SMILES,inhibition
1,Cc1nn(CC(=O)NCC2CCCO2)c(=O)c2cc3ccccc3n12 (configuration not stated),1.03%
2,COc1ccc(CCNC(=O)C(=O)NCC2OCCN2S(=O)(=O)c2ccc(F)cc2)cc1OC (configuration not stated),2.97%
3,COc1ccc(/C=N/OCc2ccccc2C#N)c(OC)c1,70.8% (active)
4,O=C(c1ccc(C(F)(F)F)cc1)C1CCCN(C(=O)c2csnn2)C1 (configuration not stated),-1.35%
5,COc1ccc(NC(=O)C2CCC(CNC(=O)[C@@H]3Cc4ccccc4CN3)CC2)cc1 (some centres not stated),8.69%
6,O=C(N/C(=C\c1ccc(F)cc1)C(=O)N1CCCCCC1)c1ccccc1,-12.7%
7,O=C(CC1Nc2ccccc2NC1=O)Nc1ccccc1 (configuration not stated),38.2% (active)
8,Cc1ccnc(NS(=O)(=O)c2ccc(NC(=O)c3oc4ccc(F)cc4c3C)cc2)n1,-7.64%
9,COc1ccc(-n2c(-c3ccc(OC)c(OC)c3)n[nH]c2=S)cc1,-6.08%
10,O=C(CNC(=O)C1COc2ccccc2O1)N/N=C/c1cc(Br)c(O)c(Br)c1 (configuration not stated),-3.37%
11,CCOC(=O)c1nc(Nc2ccc(C(=O)OC)cc2)c2ccccc2n1,17%
12,CN(Cc1ccccc1)S(=O)(=O)c1nnc(NC(=O)c2ccccc2F)s1,-6.12%
13,O=C(CN1CCN(S(=O)(=O)c2cc(Cl)ccc2Cl)CC1)c1ccc(O)c(O)c1,-3.28%
14,COc1ccc(C(=O)NCc2nnc(SCCOc3ccccc3)n2C)cc1,-8.47%
15,Cc1ccc(N/N=C2\COC(C)(C)CC2=O)cc1,101% (active)
16,CCCCCCCCC(=O)NCCOc1ccccc1,-16.7%
17,COc1ccc(C(=O)NC(=S)NNC(=O)CCc2ccccc2)cc1,18.3%
18,O=C(Nc1cccnc1)c1cc2cc(Br)ccc2oc1=O,28.7%
19,O=[N+]([O-])c1cccc(/C([O-])=C(/C(=S)Nc2ccccc2F)[n+]2ccccc2)c1,83.4% (active)
20,CCCC(=O)Nc1ccc2c(c1)nc(CCNC(=O)c1ccco1)n2C,-1.85%
21,Nc1nc(-c2sc3nc4c(cc3c2N)CCCC4)nc(N2CCOCC2)n1,58.2% (active)
22,Cc1cccc(C(=O)Nc2nnc(S(=O)(=O)N3CCCCCC3)s2)c1,13.6%
